From PubChem BioAssay AID1619 (SRMLSC, 2009)
Out of some 220,000 compounds screened, about 830 (0.38%) were called active.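 How the source made its calls: active means compound inhibiting the enzyme by more than half at any dose during confirmatory dose-response retesting; inconclusive means strong single-dose inhibitors picked by rank but not retested; inactive means the rest.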 A selection follows. Potency and affinity values are given separately.

The molecules below were run against Leucine aminopeptidase (Plasmodium falciparum (isolate 3D7)) (UniProt Q8IL11) (assay: P. falciparum M17LAP inhibitors, primary screen, biochemical, fluorogenic H-Leu-NHMec substrate, 1536-well (AID 1619;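 further: plate controls were full reaction with DMSO carrier for no effect and no enzyme background for full effect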)). Conditions: recombinant M17LAP, H-Leu-NHMec fluorogenic kinetic assay; at 30 µM; active compounds read high.
Sequence of Leucine aminopeptidase (Plasmodium falciparum (isolate 3D7)) (Q8IL11 whole entry, looked up): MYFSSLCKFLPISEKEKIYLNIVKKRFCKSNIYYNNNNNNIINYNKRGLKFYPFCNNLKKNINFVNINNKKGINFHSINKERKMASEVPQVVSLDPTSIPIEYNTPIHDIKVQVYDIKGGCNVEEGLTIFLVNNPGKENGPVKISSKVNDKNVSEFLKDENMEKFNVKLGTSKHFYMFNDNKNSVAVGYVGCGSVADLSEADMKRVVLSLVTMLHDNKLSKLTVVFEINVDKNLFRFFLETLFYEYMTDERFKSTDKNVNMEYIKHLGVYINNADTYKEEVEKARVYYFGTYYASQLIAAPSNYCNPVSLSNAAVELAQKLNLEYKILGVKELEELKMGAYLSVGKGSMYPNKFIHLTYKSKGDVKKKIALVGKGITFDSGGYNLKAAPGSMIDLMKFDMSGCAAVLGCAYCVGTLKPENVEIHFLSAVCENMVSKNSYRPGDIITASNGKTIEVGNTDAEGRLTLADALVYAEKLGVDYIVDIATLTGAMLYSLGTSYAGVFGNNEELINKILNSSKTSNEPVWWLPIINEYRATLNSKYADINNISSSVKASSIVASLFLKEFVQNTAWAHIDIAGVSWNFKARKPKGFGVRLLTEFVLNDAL

inhibition, inactive:
CC(=O)/C(=N\Nc1cccc(Cl)c1)Sc1nnc(-c2ccccc2)n1-c1ccccc1 -10.1%, CCC(Oc1ccccc1)C(=O)NC1C(=O)N2C1SC(C)(C)C2C(=O)O (stereo unspecified) 19.9%, Cn1c(=O)c2c(nc(N3CCCCC3)n2CCNC2=NCCC2)n(C)c1=O 11.7%, O=C(Nc1ccccc1)Nc1scc2c1c(=O)oc1ccccc12 -3.24%, COc1ccc(C(=O)N2CCc3cc(OC)c(OC)cc3C2c2cccc([N+](=O)[O-])c2)cc1OC (stereo unspecified) -0.93%, Cc1ccc(C2C(C#N)=C3N=C(N)c4ccccc4N3C3=C2C(=O)CCC3)cc1 (stereo unspecified) -9.17%, Cn1c(-c2cccc3ccccc23)n[nH]c1=S -3.33%, c1ccc2c(-c3nn[nH]n3)cccc2c1 -2.27%, O=C(Oc1ccc(Br)cc1C(=S)N1CCCC1)c1ccccc1F -3.73%, CN=C1SC(CC(=O)Nc2ccc(N3CCOCC3)cc2)C(=O)N1C (stereo unspecified) -4.74%, CSCCC(NC(=O)c1ccc(C)o1)C(=O)O (stereo unspecified) -6.5%, CSCCC(NC(=O)c1cc(C)oc1C)C(=O)O (stereo unspecified) 5.74%, COC(=O)c1cccc(NC(=O)c2onc3c2CCCC3)c1 10.6%, Cc1cc(C(F)(F)F)nn1CC(=O)NNC(=S)Nc1ccc(Cl)cc1 19.4%, Cc1cc(C(=O)N/N=C/C=C/c2cccc([N+](=O)[O-])c2)n[nH]1 26.9%, CC(C)=N/N=C(/c1ccc([N+](=O)[O-])cc1)C12CN3CN(CN(C3)C1)C2 5.26%, CCOC(=O)c1c(NS(C)(=O)=O)sc2c1CCC(C)C2 (stereo unspecified) 8.14%, CCOC(=O)c1c(NC(=O)C2C3CCC(O3)C2C(=O)O)sc2c1CCC(CC)C2 (stereo unspecified) 7.12%, CCOC(=O)c1c(NC(=O)C2C3C=CC(C3)C2C(=O)O)sc2c1CCCC2 (stereo unspecified) 42%, CCOC(=O)c1c(NC(=S)Nc2ccccc2)sc2c1CCCCC2 3.6%, CCOC(=O)c1c(NC(=O)C2C3C=CC(C3)C2C(=O)O)sc2c1CC(C)(C)OC2 (stereo unspecified) 31.8%, CCOC(=O)c1c(NC(=O)c2ccc(N3C(=O)C4C5C=CC(C5)C4C3=O)cc2)sc2c1CCCC2 (stereo unspecified) -6.59%, CCOC(=O)c1c(N)sc2c1CCC(CC)C2 (stereo unspecified) -12.2%, CCOC(=O)c1c(N2C(=O)C3C4C=CC(C4)C3C2=O)sc2c1CCC(C)C2 (stereo unspecified) 2.96%, Cc1ccc(-n2c(SCC(=O)Nc3cc(C)on3)nc3c([nH]c4ccccc43)c2=O)cc1 4.1%, Cc1cc(C)n(CC(=O)c2cccc([N+](=O)[O-])c2)n1 7.13%, CNC(=O)c1nc(C)c(C2(C)CC(c3cccc([N+](=O)[O-])c3)=NO2)s1 (stereo unspecified) 11.9%, Cn1c(=O)n(C/C=C/c2ccccc2)c(=O)c2c1nc1n2CCCN1c1ccc(F)cc1 -5.1%, O=C(C1=C[C@@H](c2ccc(Br)cc2)C[C@@H](OCCCCO)O1)N1CCN(Cc2ccccc2)CC1 -0.63%, Cc1nn(C)cc1S(=O)(=O)N1CCN(Cc2ccc(F)cc2Cl)CC1 3.03%, CN1CCC(=NNC(=O)CN(c2cccc(Br)c2)S(C)(=O)=O)CC1 12.4%, CCOc1ccc(C(=O)NCc2ccccc2)cc1Br 5.79%, CCOCCOC(=O)C1=C(C)N(C)C(=O)NC1c1cc(Cl)c(O)c(OC)c1 (stereo unspecified) 2.91%, NS(=O)(=O)c1ccc(NCC2COc3ccccc3O2)c([N+](=O)[O-])c1 (stereo unspecified) 0.14%, CCn1c(SCC(=O)c2ccc(NS(=O)(=O)c3ccccc3)cc2)nnc1-c1cccs1 37%, C=CCn1c(SCC(=O)O)nnc1-c1cccs1 0.97%, CCC(=O)Nc1ccc(C(=O)CSc2nnc(-c3ccccc3F)n2C2CC2)cc1 4.72%, Cc1ccccc1OCc1nc2ccccc2c(=O)n1N -9.96%, CCOc1ccc(S(=O)(=O)Nc2ccc(O)c(Sc3ncn[nH]3)c2)cc1 71.4%, COc1ccc(OC)c(S(=O)(=O)Nc2ccc(O)c(Sc3ncn[nH]3)c2)c1 38.9%, Nc1c([N+](=O)[O-])cnnc1-c1ccccc1 -9.73%, Cc1n[nH]c(C)c1CNCc1c(C(=O)N2CCCCCCC2)nc2ccc(Cl)cn12 -4.57%, COc1ccc(NC(=O)CSc2nnc(NC(C)=O)s2)c([N+](=O)[O-])c1 11.8%, CCOc1ccc(/C=C2/SC(=S)N(C(C(=O)O)c3ccccc3)C2=O)cc1OCC (stereo unspecified) 21.4%, CCOc1ccc(/C=C2\SC(=S)N(C(C(=O)O)c3ccccc3)C2=O)cc1OC (stereo unspecified) 30.6%, CCOc1ccc(/C=C2\SC(=S)N(NS(=O)(=O)c3ccc(C)cc3)C2=O)cc1OC 21.5%, CCOc1ccc(/C=C2\SC(=S)N(NS(=O)(=O)c3ccccc3)C2=O)cc1OC 43.7%, COc1cc(/C=C2\SC(=S)N(NS(=O)(=O)c3ccccc3)C2=O)cc(OC)c1OC 27.3%, COc1cc(/C=C2\SC(=S)N(NS(=O)(=O)c3ccc(C)cc3)C2=O)cc(OC)c1OC 19.5%, COc1cc(=O)n(C)c2c(O)cccc12 4.51%, Cc1nnc(NC(=O)CSc2nnc(Cc3ccccc3)n2Cc2ccccc2)s1 14.2%, CCN(Cc1ccccc1)S(=O)(=O)c1ccc2c(c1)NC(=O)CC(=O)N2 0.95%, CCCCC1=CC2=CC(=O)C(C)(OC(=O)CC)C(=O)C2=CN1CCc1c[nH]c2ccccc12 (stereo unspecified) -3.57%, CCCn1c(=O)c(C(=O)N/N=C/c2ccc(F)cc2)c(O)c2ccccc21 -4.04%, O=C(Cn1nc(-c2ccccc2)c2ccccc2c1=O)Nc1ccc2c(c1)nc1n2CCOC1 -12.9%, Nc1cc(=O)nc(SCC(=O)Nc2ccccc2)n1-c1ccccc1 22.1%, Nc1cc(=O)nc(SCC(=O)Nc2cccc3ccccc23)n1CCc1ccccc1 43.5%, C=CCn1c(SCC(=O)Nc2cccc3ccccc23)nnc1-c1cnccn1 1.49%, Cn1ccnc1SCC(=O)Nc1cccc2ccccc12 16.9%, Cn1c(=O)c2c(nc(SCC(=O)Nc3ccccc3)n2C)n(C)c1=O 0.43%, C=CCn1c(N)cc(=O)nc1SCC(=O)Nc1ccccc1 20%, C=CCn1c(N)cc(=O)nc1SCC(=O)Nc1ccc(C)cc1 23.5%, C=CCn1c(SCC(=O)Nc2ccccc2OC)nc(O)c(CC)c1=O 35.8%, COc1cc2c(cc1NC(=O)/C=C/c1ccc([N+](=O)[O-])cc1)oc1ccccc12 -1.67%, CC1=C/C(=N\NC(=O)c2ccc(O)cc2)CC1 12.2%, COc1ccccc1-c1nnc(SC(C(=O)c2c[nH]c3ccccc23)c2ccccc2)n1C (stereo unspecified) 6.65%, CCCC(=O)NNC(=O)CCC(=O)Nc1ccccc1Cl 6.3%, Cc1cc(-c2onc(C)c2C(=O)O)no1 -2.33%, CC(C)C1CC(CCN2CCCCC2)(c2ccccc2)CCO1 (stereo unspecified) -6.12%, CC(=O)N1CCc2cc(C(=O)CN3CCN(c4ccccn4)CC3)ccc21 8.66%, COc1ccc(Cl)cc1-c1nc(SCC(=O)NC(C)C(C)C)n[nH]1 (stereo unspecified) -5.32%, CCc1c(O)nc(SCC(=O)Nc2ccccc2)n(-c2ccccc2)c1=O -0.62%, CCc1c(O)nc(SCc2ccccc2)n(C(C)CC)c1=O (stereo unspecified) 36.5%, O=C(NCc1ccco1)C1CC(c2ccc(Cl)cc2)=NO1 (stereo unspecified) 2.33%, CC(C)(C)c1cc(C(=O)O)n(Cc2ccc(Cl)cc2Cl)n1 -0.53%, O=Nc1c(O)n(Cc2ccc(Cl)cc2Cl)c2ccccc12 -0.24%, O=C(COC(=O)C1(c2ccc(Cl)cc2)CCCC1)NCc1ccco1 -0.44%, Fc1ccc(/C=N/NC(=S)Nc2cccnc2)cc1F 8.17%, Oc1ccc(/C=N/NC(=S)Nc2cccnc2)cc1 33.2%, O=C(CSc1nnc(-c2ccc(Cl)cc2)n1Cc1ccco1)NCc1ccc2c(c1)OCO2 7.75%, O=C(N/N=C/c1cccs1)c1cccc2cc[nH]c12 8.58%, C=CCOc1ccc(/C=C2\C(=N)N3N=C(S(=O)(=O)CC)SC3=NC2=O)cc1OC 1.58%, CCS(=O)(=O)C1=NN2C(=N)/C(=C\c3ccc(SCc4ccco4)o3)C(=O)N=C2S1 33.6%, COc1ccc(/C=C/C(=O)NCC(=O)N2CCC(N(C)CCN3CCOCC3)CC2)cc1OC 0.93%, COC(=O)c1sc2nc(CN3CCN(c4ccc(OC)cc4)CC3)[nH]c(=O)c2c1C 0.73%, O=C(COC(=O)c1ccccc1NC(=O)C1CC1)c1ccc2c(c1)OCCO2 12.2%, CC(C)C(=O)Nc1ccccc1C(=O)OCC(=O)c1ccc2c(c1)OCCO2 0.77%, O=Cc1ccc(-c2cccc(C(=O)O)c2)o1 17%, O=C1c2ccccc2C(=O)N1CCCc1nc(-c2ccncc2)no1 -5.77%, CCOC(=O)N1CCN(C(=O)CCN2C(=O)COc3ccc(C)cc32)CC1 -3.49%, Cc1c(NC(=O)CSc2nc3ccccc3s2)c(=O)n(-c2ccccc2)n1C 14.2%
